According to PubChem BioAssay AID2284387 (EPA ToxCast):
Results filed as inconclusive are left out. The source made the active and inactive calls. How the source made its calls: active means hit-call score of the fitted dose curve at least 0.9, where 1 is the maximum; inconclusive means response in the unintended direction; inactive means score below 0.9.

Target: human Peroxisome Proliferator-activated Receptor delta (PPARd) Agonism, conducted at France lab site, PPARD (gene 5467) (UniProt Q03181)
Sequence (Q03181 whole entry, looked up): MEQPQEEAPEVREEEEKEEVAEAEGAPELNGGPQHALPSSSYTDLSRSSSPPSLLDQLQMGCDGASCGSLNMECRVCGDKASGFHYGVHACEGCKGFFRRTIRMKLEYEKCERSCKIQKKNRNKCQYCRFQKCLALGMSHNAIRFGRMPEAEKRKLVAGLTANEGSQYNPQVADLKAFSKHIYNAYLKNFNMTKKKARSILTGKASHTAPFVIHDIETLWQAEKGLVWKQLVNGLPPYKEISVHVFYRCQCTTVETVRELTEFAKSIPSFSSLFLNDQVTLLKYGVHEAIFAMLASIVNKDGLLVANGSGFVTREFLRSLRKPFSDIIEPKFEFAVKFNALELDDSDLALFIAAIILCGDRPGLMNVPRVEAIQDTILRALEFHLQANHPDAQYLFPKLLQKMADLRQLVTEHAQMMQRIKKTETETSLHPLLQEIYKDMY
Assay: ERF_FR_NR_COA_hPPARD: Eurofins (ERF) Nuclear Receptor (NR) Functional Coactivator Assay for human Peroxisome Proliferator-activated Receptor delta (PPARd) Agonism, conducted at France lab site
Experimental: ERF_FR_NR_COA_hPPARD is a biochemical, single-readout assay that uses extracted gene-proteins in a cell-free assay. Measurements were taken 2 hours after chemical dosing in a 384-well plate. See PPARdelta Human NHR Functional Agonist Coactivator Assay, Cerep.ERF_FR_NR_COA_hPPARD is an assay component calculated from the ERF_FR_NR_COA_hPPARD assay. It is designed to measure FRET using a type of binding reporter as detected by fluorescence intensity of GW0742 with fluorimetry technology.Data from the assay component ERF_FR_NR_COA_hPPARD was analyzed at the assay endpoint, ERF_FR_NR_COA_hPPARD, in the positive analysis fitting direction relative to DMSO as the negative control and baseline of activity. […]
Histidine-tagged-PPARdelta (Ligand Binding Domain, 1.7 ul/ml proteins) are mixed with 50 nM biotin-tagged-C33 coactivator and 0.4 ug fluorescence acceptor (anti-histidine antibody coupled-beads) in an incubation buffer containing 20 mM Hepes/NaOH (pH 7.4), 80 mM Nacl, 0.08% Tween 20 and 0.8 mM DTT and 0.08% BSA. […] Thereafter, fluorescence donor (streptavidin coupled-beads) is added at a final concentration of 0.4 ug. Following 120 min incubation at 22C, the signal is measured at lambdaex=680 nm and lambdaem=520 and 620 nm using a microplate reader (EnVision, Perkin Elmer). The results are expressed as a percent of the control response to […] nM GW 0742. […]

Structure (SMILES)	outcome
O=C(O)CCC(F)(F)C(F)(F)C(F)(F)F	inactive
CC(C)(Oc1ccc(C(=O)c2ccc(Cl)cc2)cc1)C(=O)O	inactive
